Assay outcomes (PubChem BioAssay)
Shown are actives, neighbours in structure and some others; about 2% of the full set was active somewhere.
HttQ103 aggreg = mutant huntingtin aggregation inhibition; PC12 HttQ103-GFP aggregates, Acumen cytometry, 40 h; Potency, µM (top dose mostly 46.1 µM), hits mostly inhibitors; hit rate 1.1% among 220,000; AID 1688; further: nearly all actives have a fitted effect of over 60% in size
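PC12/HTTQ103-GFP, ecdysone-inducible; teb 100 nM; cpd qHTS titration; GFP aggregates read on laser cytometer, Ex 488/Em 500-530 nm.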
JMJD2E inh = inhibitors of human JMJD2E histone demethylase; Potency, µM (highest dose often 57.1 µM), most hits filed as inhibitors; JMJD2E catalytic domain, FDH-coupled NADH fluorescence (FDH is formaldehyde dehydrogenase); AID 2147; B2RXH2; hit rate 1.6% among 230,000; active means well fitted inhibition curve with a large enough effect, not every such curve was filed as active; inconclusive means small, poorly fitted or top-dose-only effect, or another doubt; inactive means no such curve, though single readings can be large or run the other way; further: nearly all actives have a fitted effect of over 50% in size
TexasRed fluor = counter-screen for TRb-SRC2 inhibitors: fluorescence interference | TRb/SRC2 Texas Red total fluorescence interference | Potency, µM (series often up to 106 µM) | hit rate 0.29% among 280,000 | AID 1479; active means well fitted curve in either direction with a large enough effect; inconclusive means small, poorly fitted or top-dose-only effect
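Human TRβ ligand-binding domain (0.6 uM) and Texas Red SRC2 peptide (20 nM) in Tris buffer with 1 uM T3 and 5% DMSO were incubated with pinned compound for 5 hr at ambient temperature. Total fluorescence was computed as S + 2P (555/632 nm).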
TRb SRC2 PPI = disrupts binding of human TR beta to SRC2; TRbeta-SRC2 peptide binding, fluorescence polarization; receptor liganded with 1 µM T3; Potency, µM (series often up to 106 µM), usual class: inhibitors; hit rate 0.065% among 280,000; further: nearly all actives have a fitted effect of over 50% in size
Target sequence (P10828 whole entry, looked up): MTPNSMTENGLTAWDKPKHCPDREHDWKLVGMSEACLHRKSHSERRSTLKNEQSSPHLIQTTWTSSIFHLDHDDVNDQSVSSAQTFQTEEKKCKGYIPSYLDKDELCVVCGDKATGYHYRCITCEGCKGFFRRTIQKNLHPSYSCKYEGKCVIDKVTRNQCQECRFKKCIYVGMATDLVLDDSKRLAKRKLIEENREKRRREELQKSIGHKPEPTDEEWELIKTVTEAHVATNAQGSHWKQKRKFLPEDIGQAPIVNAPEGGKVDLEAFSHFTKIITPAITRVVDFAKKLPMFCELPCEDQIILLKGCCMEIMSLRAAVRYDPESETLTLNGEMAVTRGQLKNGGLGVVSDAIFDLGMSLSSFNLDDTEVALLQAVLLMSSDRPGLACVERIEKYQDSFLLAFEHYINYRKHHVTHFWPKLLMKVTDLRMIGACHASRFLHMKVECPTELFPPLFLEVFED
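TRb LBD 0.6 uM + Texas Red SRC2 peptide 20 nM, 1 uM T3, Tris buffer w/ 5% DMSO; compound pinned, 5 h RT; FP read ex 555/em 632; normalized to unbound and bound controls.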
HTT ATP protect = Huntington cell model cytoprotection by ATP luminescence. PC12 HTT-Q103 induced, cytoprotection, ATP luminescence, 40 h. Potency, µM (series often up to 56.4 µM), usual class: activators. hit rate 0.14% among 230,000. AID 1471; further: nearly all actives have a fitted effect of over 45% in size
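ATP quantification (ATPlite) reports survival of PC12 cells in which tebufenozide, 100 nM final, switches on Htt exon 1 with 103 glutamines linked to GFP; compounds are titrated.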
Coupling enz = inhibits coupling enzyme system, counter-screen for aldolase hits; coupling enzyme system counterscreen, AmpLite Red fluorescence; AID 2472; hit rate 0.67% among 290,000; activity change, negative = inhibition, % at 58.2 µM, hits read low; in the data active means activity change below about -30%
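Final compound at 57.5 uM, incubated 10 min at RT with coupling enzyme reagent (glyceraldehyde-3-phosphate), then 20 min with substrate and AmpLite Red detection. Fluorescence read at 525/598 nm; tests interference with the coupling assay, not aldolase inhibition.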
A number is an active result; - = inactive; ? = inconclusive; . = no result given; ! = a repeat was not active; [ ] = dose if it differs, or a comment. Unless noted, the call rests on the fitted dose curve; in most records, active means well fitted curve in the direction sought with a large enough effect; inconclusive means small, poorly fitted or top-dose-only effect, or another doubt; inactive means no such curve, though single readings can be large; an effect the other way counts as inactive or inconclusive.

SMILES | HttQ103 aggreg | JMJD2E inh | TexasRed fluor | TRb SRC2 PPI | HTT ATP protect | Coupling enz
NS(=O)(=O)C(F)(F)C(F)(F)C(F)(F)C(F)(F)C(F)(F)C(F)(F)C(F)(F)C(F)(F)F | . | . | - | - | . | .
O=P(OCC(Br)CBr)(OCC(Br)CBr)OCC(Br)CBr (stereo not drawn) | . | . | - | - | . | .
CN(C)c1ccc(-[n+]2c(-c3ccccc3)cc(-c3ccccc3)cc2-c2ccccc2)cc1 | 1.1µM | - | - | - | - | -
[Cu+2].[O-]c1cccc2cccnc12.[O-]c1cccc2cccnc12 | . | . | - | - | . | .
Cc1cccc(C2=NCC(=O)N(CC(=O)NCc3ccco3)c3sc4c(c32)CCCC4)c1 | 11µM | - | - | - | - | -
CC(C)N1C(=O)N(c2ccccc2)CSC1=NC(C)(C)C | . | . | - | - | . | .
Fc1ccc(C(OCCN2CCN(CCCc3ccccc3)CC2)c2ccc(F)cc2)cc1 | 25µM | - | - | - | - | -
O=C(OC1Cc2c(O)cc(O)cc2OC1c1cc(O)c(O)c(O)c1)c1cc(O)c(O)c(O)c1 (stereo not drawn) | . | 2.5µM | - | - | . | -
CN(C)c1ccc(C=C(C#N)C#N)cc1 | - | - | - | - | -[1.9 µM] | -
CC(C)(C)c1cc(O)ccc1O | ? | . | - | - | 32µM! | .
CC(C)[C@]1(NC(=O)[C@@H]2C=C3c4cccc5[nH]cc(c45)C[C@H]3N(C)C2)O[C@@]2(O)C3CCCN3C(=O)[C@H](Cc3ccccc3)N2C1=O (stereo partly drawn) | . | ? | - | - | -[1.9 µM] | -32
O=C1NC(=O)C(=Cc2coc3ccccc3c2=O)C(=O)N1 | - | 20µM | - | - | - | -
CCC(C)(c1ccc(O)cc1)c1ccc(O)cc1 | . | . | - | - | . | .
C[n+]1c(-c2ccccc2)cc(-c2ccc(Cl)cc2)cc1-c1ccccc1 | ? | ? | - | - | - | -
Brc1ccc(Br)cc1 | . | . | - | - | . | .
CCC(C)C(=O)OC1C(O)C2C(CN3CC(C)CCC3[C@]2(C)O)C2C[C@]34O[C@@]5(O)C(OC(=O)C(C)(O)CC)CCC3(C)C5C(OC(C)=O)C(OC(C)=O)C4[C@@]21O (stereo partly drawn) | . | - | - | - | 1.4µM | -
O=c1[nH]c(=S)n(C2CC2)c(O)c1/C=N/Nc1cccc2ccccc12 | - | - | - | - | -[10 µM] | -53
CN(C)c1ccc(NC(=O)c2sc3nc4c(cc3c2N)N2CCC4CC2)cc1 | . | . | 14µM[quencher] | - | . | .
O=C1NC(=O)C(=Cc2csc3ccccc23)C(=O)N1 | -[9.22 µM] | ? | - | - | -[10 µM] | -
COc1ccccc1CN1CCN(Cc2ccc(Cl)cc2)CC1 | - | 20µM | - | - | -[10 µM] | -
c1ccc(-c2cc(-c3ccccc3)[n+](-c3ccccc3)c(-c3ccccc3)c2)cc1 | 4µM | ? | - | - | -[10 µM] | -
CC1=NNC(=O)N(/N=C/c2cccnc2)C1 | . | . | - | - | . | .
c1ccc2c(c1)oc1ccccc12 | . | . | - | - | . | .
CCOc1ccccc1N1CCN(Cc2cccc(OC)c2OC)CC1 | - | ? | - | - | - | -41
CCc1ccc(/C=C(/C#N)C(N)=S)cc1 | - | ? | - | - | . | -
SMILES | HttQ103 aggreg | JMJD2E inh | TexasRed fluor | TRb SRC2 PPI | HTT ATP protect | Coupling enz
CCCCn1c(N)c(C(=O)NCCN2CCOCC2)c2nc3ccccc3nc21 | - | ? | - | - | - | -
COc1ccc(OC)c(N2C(=O)NC(=O)/C(=C\c3ccc([N+](=O)[O-])s3)C2=O)c1 | ? | 22µM | - | ? | - | -
COc1ccc(-n2c(C)cc(C(=O)C[N+]34CCN(CC3)CC4)c2C)cc1 | - | 22µM | - | - | - | -
CC(C)NC(=O)N1CC(=O)N(c2cc(Cl)cc(Cl)c2)C1=O | . | . | - | - | . | .
CCc1ccc2c(CN3CC=C(c4ccccc4)CC3)cc(=O)oc2c1 | - | 14µM | - | - | -[10 µM] | -
C#CCN1C(=O)COc2cc(F)c(N3C(=O)C4=C(CCCC4)C3=O)cc21 | . | . | - | - | . | .
CN1CCC(c2c[nH]c3ccccc23)C1 (stereo not drawn) | -[9.22 µM] | 22µM | - | - | -[10 µM] | -
Nc1c(C(=O)Nc2ccc(Br)cc2F)sc2nc3c(cc12)N1CCC3CC1 | . | . | 10µM[quencher] | - | . | .
CCc1cc2c(N3CCN(C)CC3)ncnc2s1 | ? | - | - | - | -[10 µM] | -
O=C1C2CCN(CC2)[C@@H]1Cc1ccc2ccccc2c1O | - | - | - | - | -[10 µM] | -43
CC(C)=CCCC1(C)C=Cc2c(O)c3c(c(CC=C(C)C)c2O1)OC12C(CC4CC1C(C)(C)OC2(C/C=C(/C)C(=O)O)C4O)C3=O (stereo not drawn) | . | ? | - | - | 3.2µM | -
CS(=O)(=O)NC(=O)c1cc(Oc2ccc(C(F)(F)F)cc2Cl)ccc1[N+](=O)[O-] | . | . | - | - | . | .
CCOC(=O)C(Cl)Cc1cc(-n2nc(C)n(C(F)F)c2=O)c(F)cc1Cl (stereo not drawn) | . | . | - | - | . | .
O=C(O)C1Sc2[nH]c(=O)sc2C2c3cc(Cl)ccc3OC(=O)C12 (stereo not drawn) | - | 14µM | - | - | -[0.074 µM] | -
COc1ccc(O)c(C(C)(C)C)c1 | - | - | - | - | - | -
COc1ccc(C2=NCC(=O)N(CC(=O)NCc3ccco3)c3sc4c(c32)CCCC4)cc1 | - | - | - | - | - | -
C[C@H]1C[C@@H](C)C(=O)[C@@H]([C@H](O)CC2CC(=O)NC(=O)C2)C1 | 0.35µM | - | - | - | -[10 µM] | -
CC1(C(=O)Nc2ccc(O)c(Cl)c2Cl)CCCCC1 | . | . | - | - | . | .
Cc1ccc(NC(=O)Cn2cc(C(=O)c3ccccc3)c3ccccc32)cc1 | . | . | 0.025µM[quencher] | - | . | .
Cc1ccc2c(CN3CC=C(c4ccccc4)CC3)cc(=O)oc2c1C | - | 25µM | - | - | -[10 µM] | -
O=C(Cc1ccccc1)N1CCN(Cc2c[nH]c3ccccc23)CC1 | 13µM | - | - | - | -[10 µM] | -
O=C(O)/C=C\C(=O)O | . | . | - | - | - | .
CCOC(=O)c1c(-n2c(C)cc(C=C3C(=O)NC(=O)NC3=O)c2C)sc2c1CCCC2 | ? | - | - | - | - | -
Clc1ccc(C(Cl)(Cl)Cl)cc1 | . | . | - | - | . | .
COc1c2c(c(CC=C(C)C)c3oc(=O)c(-c4ccc(O)cc4)c(O)c13)OC(C)(C)C=C2 | . | ? | - | - | . | -
SMILES | HttQ103 aggreg | JMJD2E inh | TexasRed fluor | TRb SRC2 PPI | HTT ATP protect | Coupling enz
COc1ccc(Cl)cc1NC(=O)c1sc2nc3c(cc2c1N)N1CCC3CC1 | . | . | - | - | . | .
CC(=NCc1ccco1)c1c(O)n(C)c(=O)n(C)c1=O | 16µM | - | - | - | -[0.074 µM] | -
C=CC(=O)NCO | . | . | -[5.17e+03 µM] | -[5.17e+03 µM] | . | .
CNC(=O)O/N=C(\SC)C(=O)N(C)C | . | . | - | - | . | .
Oc1cc(O)c2c(c1)OC(c1cc(O)c(O)c(O)c1)C(O)C2 (stereo not drawn) | . | 1.4µM | - | - | - | -
CC(C)C[C@H]1C(=O)N2CCC[C@@H]2[C@]2(O)O[C@](NC(=O)[C@H]3C=C4c5cccc6[nH]cc(c56)C[C@H]4N(C)C3)(C(C)C)C(=O)N12 | . | . | . | . | - | .
CN(C)C(=S)SC(=S)N(C)C | 3.2µM | . | - | - | - | -
